The list is not random: actives were taken first. Their share in the collection is about 3.1%.
TDP1 inh = inhibitors of human tyrosyl-DNA phosphodiesterase TDP1; Potency, µM (top dose mostly 130 µM), for the others: top-dose activity change, negative = inhibition, actives largely listed as inhibitors; recombinant TDP1, AlphaScreen DNA substrate cleavage; 350,000 compounds, 0.28% hits; Q9NUW8; AID 485290; note: % is set by controls: 0 for no effect and ±100 for the full control effect; nearly all actives have a fitted effect of over 40% in size
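Compounds were preincubated with Tdp1 (1 nM final) for 15 min at room temperature before substrate (15 nM final) started a 5 min reaction; beads (10 ug/ml final) were then added for 10 min before AlphaScreen detection.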
Tb PFK block = blocks T. brucei phosphofructokinase | O15648 | T. brucei PFK, ADP-Glo luminescence | Potency, µM (series often up to 57.5 µM), inactives show at the top dose activity, negative = inhibition, actives largely listed as inhibitors | 330,000 compounds, 0.17% hits | AID 485367;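 note: 0% = uninhibited 1x PFK enzyme wells and -100% = no-enzyme wells; nearly all actives have a fitted effect of over 60% in size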
Target sequence (O15648 whole entry, looked up): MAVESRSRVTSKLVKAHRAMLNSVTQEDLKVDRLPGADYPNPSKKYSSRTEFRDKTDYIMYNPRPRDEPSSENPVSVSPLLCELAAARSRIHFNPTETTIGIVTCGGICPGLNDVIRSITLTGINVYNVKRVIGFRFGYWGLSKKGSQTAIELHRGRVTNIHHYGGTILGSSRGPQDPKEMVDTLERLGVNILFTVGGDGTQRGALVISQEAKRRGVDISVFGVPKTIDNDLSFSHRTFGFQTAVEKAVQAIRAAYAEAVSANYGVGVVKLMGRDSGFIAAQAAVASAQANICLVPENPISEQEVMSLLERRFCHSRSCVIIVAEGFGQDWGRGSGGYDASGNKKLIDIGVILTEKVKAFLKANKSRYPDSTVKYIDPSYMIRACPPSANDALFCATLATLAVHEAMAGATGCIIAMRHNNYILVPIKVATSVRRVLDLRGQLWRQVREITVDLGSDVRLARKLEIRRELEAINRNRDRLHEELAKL
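PFK 1.25 nM, F6P 0.5 mM, ATP 0.1 mM, 0.1 M TEA pH 8.0, 5 mM MgCl2, 0.01% Tween20, 0.1% BSA; 45 min RT. ADP-Glo readout. qHTS titration up to 57 uM; curves fitted, compounds curve-classed.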
VDR inhibitor = inhibitors of human vitamin D receptor. P11473. VDR-SRC2-3 peptide fluorescence polarization, 2 h. Potency, µM, for inactives: max response, negative = inhibition, most hits filed as inhibitors. 400,000 compounds, 0.93% hits. AID 504847; note: % is set by controls: 0 for no effect and ±100 for the full control effect
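After 23 nl compound addition and a short centrifugation, plates sat for 2 hours at ambient temperature; polarization of fluorescence then indicated loss of VDR binding to peptide SRC2-3.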
Pin1 inhibitor = blocks the human prolyl isomerase Pin1 | Q13526 | Pin1 FP peptide displacement, HiFluor488, 10 min | Potency, µM (top dose mostly 115 µM), for inactives: top-dose activity, negative = inhibition, hits mostly inhibitors | 390,000 compounds, 0.009% hits | AID 504891; active = well fitted inhibition curve with a large enough effect in the polarisation, with a control signal flat, not every such curve was filed as active; inconclusive = small, poorly fitted or top-dose-only effect, or effect the other way, or a change in a side signal; inactive = no such curve, though single readings can be large or run the other way; the % refers to the polarisation; note: % is set by controls: 0 for no effect and ±100 for the full control effect
Target sequence (Q13526 whole entry, looked up): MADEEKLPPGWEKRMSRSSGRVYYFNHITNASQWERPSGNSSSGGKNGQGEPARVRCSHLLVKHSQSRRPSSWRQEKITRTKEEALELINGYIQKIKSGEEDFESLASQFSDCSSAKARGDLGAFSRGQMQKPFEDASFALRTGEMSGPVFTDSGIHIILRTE
ASM inhibitor = inhibitors of human secretory acid sphingomyelinase; 340,000 compounds, 0.006% hits; placental ASM, HMU-PC fluorogenic substrate, 60 min; Potency, µM (top dose mostly 57.5 µM), for inactives: at the top dose activity change, negative = inhibition, usual class: inhibitors; P17405; AID 504937
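HMU-PC0 cleavage (9 uM final) by human placental ASM, 60 min at 37 °C following 10 min compound exposure at RT; stopped at pH 10, fluorescence Ex 386/Em 447 nm.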
PLK1 PBD block = inhibitors of human PLK1 polo-box domain binding; P53350; Potency, µM, without a hit: max response, negative = inhibition, hits mostly inhibitors; 360,000 compounds, 2.8% hits; Plk1 PBD binding of FITC phosphopeptide, fluorescence polarization; note: series mostly up to about 57 µM; % is set by controls: 0 for no effect and ±100 for the full control effect; nearly all actives have a fitted effect of over 65% in size
* = called active by the depositor; i = inactive; ? = inconclusive; . = no result shown; ! = not active in a repeat; [ ] = dose if it differs, or a comment. Unless noted, calls come from the whole dose curve; as a rule, active = well fitted curve in the direction sought with a large enough effect; inconclusive = small, poorly fitted or top-dose-only effect, or another doubt; inactive = no such curve, though single readings can be large; an effect the other way counts as inactive or inconclusive. Potency is the fitted concentration of half-maximal effect.

SMILES	TDP1 inh	Tb PFK block	VDR inhibitor	Pin1 inhibitor	ASM inhibitor	PLK1 PBD block
Cc1cc(C)cc(C(=O)NCC(=O)N2CCC3(CC2)NCCc2[nH]cnc23)c1	1%	0%	2%	-10%	1%	-1%
Cc1ccccc1CN(C)CC(=O)Nc1cccc(S(=O)(=O)N(C)c2ccccc2)c1	-1%	1%	-26%	16%	0%	27µM*
Cc1ccc(C2C(C(=O)c3cc4ccccc4o3)=C(O)C(=O)N2c2cc(C)on2)cc1 (stereo unspecified)	5%	-2%	79µM*	-7%	7%	19µM*
Cc1cccc(OCC(=O)NC(Cc2ccccc2)C(=O)O)c1 (stereo unspecified)	3%	0%	-2%	-11%	3%	-8%
Cc1nc(Nc2cccc(Cl)c2)c2oc3ccccc3c2n1	.	15%	-14%	-1%	-15%	-6%
CCC(C)NC(=O)Cn1c(=O)ccc2cc(S(=O)(=O)N3CCCC3)ccc21 (stereo unspecified)	-2%	.	-1%	3%	.	.
Cc1cc(C)nc(/N=c2/ssnc2Cl)c1	6%	-23%	28µM*	-8%	-1%	1.1µM*
CC1(C)CC(=O)c2sc(NS(=O)(=O)Cc3ccccc3)nc2C1	-3%	1%	?	0%	0%	24µM*
Cc1ccc(C)c(NC(=O)C(Cc2ccccc2)N2Cc3ccccc3C2=O)c1 (stereo unspecified)	4%	.	34%	-2%	.	.
COC(=O)Nc1nnc(-c2ccncc2)s1	1%	4%	-26%	-6%	40%	27µM*
Cc1c(P(=S)(c2ccccc2)c2ccccc2)c2ccccc2n1C(=O)NCc1ccccc1	1%	.	.	3%	.	.
CCC(Sc1nc(C)cc(C)n1)C(=O)NC1=NN=C(c2ccc(C)cc2)CS1 (stereo unspecified)	6%	1%[0.46 µM]	?	-1%	-7%	-12%
O=C1/C(=C/c2ccc(O)c([N+](=O)[O-])c2)SC(=S)N1Cc1ccccc1	9%	6%	-18%	33%	-13%	?
CC(OC(=O)c1cc(O)c2ccccc2c1O)C(=O)Nc1ccc(C(N)=O)cc1 (stereo unspecified)	-1%[0.505 µM]	0%	?	-17%	2%	6.7µM*
Cc1ccc(S(=O)(=O)N2CCN(c3nc(-c4cncs4)nc4ccccc34)CC2)cc1	1%	.	-6%	0%	.	.
O=S1(=O)C=C(Sc2nc3cc(Cl)ccc3o2)c2ccccc21	-1%	4%	?	28%	-1%	6.7µM*
CCOC(=O)C1Nc2ccc(C)cc2C2C=CCC12 (stereo unspecified)	.	.	-25%	?	3%	-29%
COc1ccc(/C=N/n2cnn(Cc3ccccc3Cl)c2=S)cc1OC	6%	-6%	-8%	6%	-8%	24µM*
Cc1ccc(N2C(=O)C3C4C=CC(CNC(=S)N5CCN(c6ccccn6)CC5)(O4)C3C2=O)cc1 (stereo unspecified)	.	14%	79µM*	14%	-3%	-16%
CCOC(=O)c1c(NC(=O)c2cc(-c3ccc(Br)cc3)on2)sc(C)c1C	-5%	.	79µM*	3%	.	.
COc1cccc2cc(-c3nc4ccccc4o3)c(=O)oc12	0%	4%	11%	1%	52%	?
CC(Oc1ccccc1)C(=O)Nc1ccccc1C(=O)OCc1cc(=O)n2nc(C(C)C)sc2n1 (stereo unspecified)	6%	.	4%	0%	.	.
O=C(NNC(=O)c1ccccc1[N+](=O)[O-])c1ccccc1[N+](=O)[O-]	2%	-17%	-7%	-9%	-2%	27µM*
O=c1oc2cc(O)ccc2cc1-c1nc2c(s1)CCc1ccccc1-2	-10%	10%	-16%	?	i	3.8µM*
N#Cc1c(-c2ccccc2)cc(-c2ccccc2)nc1SCCC(=O)O	.	-2%	?	-2%	5%	21µM*
SMILES	TDP1 inh	Tb PFK block	VDR inhibitor	Pin1 inhibitor	ASM inhibitor	PLK1 PBD block
O=c1cc(-c2ccccc2)nc2c(-c3ccccc3)c(C(F)(F)F)[nH]n12	3%	1%	-22%	?	i	17µM*
Cc1ccc2c(c1)C(c1ccncc1)=NNC(c1ccccc1)=N2	-3%	-7%	?	0%	1%	21µM*
Cc1ccc(NC(=O)N2CCC(CN3CCCCCC3)CC2)c(Cl)c1	2%	.	9%	9%	.	.
Cc1ccc(-n2nc3c(N4CCCC(C(=O)NCc5ccccc5C)C4)nnc(C)c3c2C)cc1 (stereo unspecified)	6%	.	-5%	38%	.	.
CCOc1cc(/C=N/Nc2nc(-c3cccs3)c(NC(C)=O)s2)ccc1O	.	-15%	35µM*	17%	2%	27µM*
O=C(c1cc2cc(Br)ccc2o1)N1CCN(c2ccccc2)CC1	2%	-1%	8%	-4%	-2%	-6%
CCc1nc(N2CCOCC2)c(C#N)c2c1COC(C)(C)C2	1%	-4%	12%	-6%	24%	1%
O=C(CN(Cc1ccccc1)C(=O)CSc1nnc(COc2ccccc2)o1)NC1CCCC1	1%	-4%	-1%	2%	0%	?
N#CN=c1snc(-c2ccccc2Cl)n1-c1ccc(F)cc1	.	.	-4%	-1%	.	.
Cc1nn(-c2ccccc2)c2c1N(CCCC(=O)NCc1ccc(OC(C)C)cc1)C(=O)CS2	5%	.	13%	-2%	.	.
CN(C)C(=O)c1ccc(NC(=O)Cn2nnnc2-c2ccccc2F)cc1	0%	.	4%	2%	.	.
COCC(=O)Nc1cc([N+](=O)[O-])ccc1C	1%	-5%	-4%	12%	3%	12µM*
CCOc1ccccc1NC(=O)CSc1nnc(-c2cccnc2)o1	0%	-13%	-37%	1%	1%	24µM*
Cc1ccc(C)c(N=Cc2cc3c(cc2[N+](=O)[O-])OCO3)c1	5%	1%	79µM*	13%	-5%	-22%
C=CC[C@H]1C=C[C@@H](C(C(=O)OC)C(=O)OC)CN1C(C)=O	.	.	?	-4%	2%	24µM*
COc1cccc(Cn2ncc3c4sc(B(O)O)cc4n(C)c3c2=O)c1	.	-19%	.	.	.	.
Fc1ccc(Nc2nc(NCc3ccco3)nc3nccnc23)cc1	0%	.	-7%	2%	.	.
CC(N)COC(=O)C(CCCCN)NC(=O)Cc1c(-c2ccc3ccccc3c2)[nH]c2c1ccc1ccccc12 (stereo unspecified)	17%	.	-11%	.	.	.
COC(=O)CN1C(=O)S/C(=C/c2ccc(N3CCCCC3)o2)C1=O	6%	-8%	32µM*	?	?	86%
COc1ccc(C2/C=C\CN(C(=O)C3CCCCC3)C(C)C(=O)N2Cc2ccc(F)cc2)cc1 (stereo unspecified)	7%	.	-30%	-6%	.	.

Bioassay records: PubChem, National Center for Advancing Translational Sciences (NCATS)
